Compound activity as filed in PubChem BioAssay.
DT40 TDP1 no CPT: qHTS for Inhibitors of human tyrosyl-DNA phosphodiesterase 1 (TDP1): qHTS in cells in absence of CPT; DT40 Tdp1-/- hTDP1 cells, no CPT, ATP luminescence, 48 h; Potency, µM (highest dose often 46.2 µM), inactives show at the highest dose activity change, negative = growth inhibition, hits mostly inhibitors; AID 686978, 2013; 420,000 tested, 15% active; further: potency means the concentration at half of the fitted maximal effect; nearly all actives have a fitted effect of over 55% in size
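Seeded 400 DT40-hTDP1 cells/well (vehicle DMSO, no 20 nM CPT); pinned compounds; ≥48 hr at 37 °C; CellTiter-Glo luminescence as viability measure.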
HT1080-NT tox: qHTS for induction of synthetic lethality in tumor cells producing 2HG: qHTS for the HT-1080-NT fibrosarcoma cell line | HT-1080-NT fibrosarcoma viability, CellTiter-Glo ATP luminescence, 48 h | Potency, µM (series often up to 46.1 µM), without a hit: at the top dose activity, negative = less viability, actives largely listed as cytotoxic | 360,000 tested, 1.6% active | AID 686970, 2013;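 further: NT is the 2HG producing partner of a matched IDH1 knockdown line; potency means the concentration at half of the fitted maximal effect; 0% = DMSO-treated cells and -100% = media-only wells without cells; nearly all actives have a fitted effect of over 55% in size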
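Viability by CellTiter-Glo luminescence after 48 h compound exposure at 37C of HT-1080-NT cells (750/well, RPMI, 5% FBS). % activity scaled between DMSO wells and medium-only wells, then curve-fitted and categorized by curve class.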
HT1080 IDH1KD tx: qHTS for induction of synthetic lethality in tumor cells producing 2HG: qHTS for the HT-1080-IDH1KD cell line; HT-1080 IDH1 knockdown viability, ATP luminescence, 48 h; Potency, µM (series often up to 46.1 µM), inactives show at the top dose activity, negative = toxicity, actives largely listed as cytotoxic; 360,000 tested, 2% active; AID 686971, 2013;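 further: potency means the concentration at half of the fitted maximal effect; 0% = DMSO wells and -100% = cell-free medium wells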
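Luminescent ATP read-out (CellTiter-Glo, 10 min at room temperature) after 48 h compound exposure at 37 °C gave viability of IDH1-knockdown HT-1080 cells. Activity was normalised to DMSO and cell-free wells, then fitted as concentration-response curves.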
DT40 TDP1 CPT: qHTS for Inhibitors of human tyrosyl-DNA phosphodiesterase 1 (TDP1): qHTS in cells in presence of CPT; chicken DT40 Tdp1-/-;hTDP1 cells + 20 nM CPT, ATP luminescence, 48 h; Potency, µM (highest dose often 46.2 µM), without a hit: top-dose activity change, negative = growth inhibition, usual class: inhibitors; 420,000 tested, 12% active; AID 686979, 2013; further: potency means the concentration at half of the fitted maximal effect; nearly all actives have a fitted effect of over 55% in size
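Cell growth measured by CellTiter-Glo luminescence after a minimum 48 h, 37 C compound exposure with 20 nM CPT in Tdp1-knockout DT40 cells stably expressing hTDP1, seeded 400/well; qHTS titration format.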
IL1B secr inh: qHTS for Inhibitors of Inflammasome Signaling: IL-1-beta AlphaLISA Primary Screen; AID 743279, 2014; THP-1 LPS/ATP IL-1B secretion, AlphaLISA, 16 h; hits give low values; 360,000 tested, 4.7% active; activity change, % at 57.5 µM; in the data active means activity change below about -50%; inconclusive means mostly about -30% to -49%
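Secreted IL-1B measured by AlphaLISA bead assay after 16 h compound exposure of THP-1 cells; compounds (final up to 57.5 uM) added 1 h before LPS (250 ng/mL) and ATP (1.25 mM) stimulation; lower signal means less secretion.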
* marks the source's active call; other numbers are inactive results; [ ] = remark or other dose. Most compounds without a hit are left out; they make up all but 19% or so of the library. Unless noted, the call rests on the fitted dose curve; in most records, active means well fitted curve in the direction sought with a large enough effect; inconclusive means small, poorly fitted or top-dose-only effect, or another doubt; inactive means no such curve, though single readings can be large; an effect the other way counts as inactive or inconclusive. Unless noted, on the % scale 0 is the no-effect control and ±100 the full control effect.

C/C(=C\c1cccc(Br)c1)C(=O)c1c(C)cc(C)[nH]c1=O was read as DT40 TDP1 no CPT -16.6%, HT1080-NT tox -4.8%, HT1080 IDH1KD tx -6.3%, DT40 TDP1 CPT -27.3% and IL1B secr inh -70.9*.
For Cc1sc(NC(=O)c2ccccc2F)c(CN2CCCCC2C)c1C (stereo unspecified) the results were DT40 TDP1 no CPT 11.6µM*, HT1080-NT tox 7.6%, HT1080 IDH1KD tx 11.4%, DT40 TDP1 CPT 18.4µM* and IL1B secr inh 0.6.
`COc1ccc2nc(NC(=O)c3cc(C)oc3C)sc2c1` gave DT40 TDP1 no CPT inconclusive, HT1080-NT tox -17.5%, HT1080 IDH1KD tx -21.4%, DT40 TDP1 CPT inconclusive and IL1B secr inh -10.5.
For N#C/C(=C(/O)CN1CCOCC1)c1nc(-c2ccccc2)cs1 the results were DT40 TDP1 no CPT -9.1%, HT1080-NT tox -8.7%, HT1080 IDH1KD tx 0.0%, DT40 TDP1 CPT inconclusive and IL1B secr inh 16.6.
Screening COc1cc2c3nnc(-c4ccccc4)c-3cn(Cc3ccc(F)cc3)c2cc1OC returned DT40 TDP1 no CPT 14.6µM*, HT1080-NT tox 18.4µM*, HT1080 IDH1KD tx 20.6µM*, DT40 TDP1 CPT 8.2µM* and IL1B secr inh -192.1*.
`Cc1cc(N2CCN(c3nc(-c4ccccc4)cs3)CC2)c2ccccc2n1` gave DT40 TDP1 no CPT 20.6µM*, HT1080-NT tox 7.7%, HT1080 IDH1KD tx 1.2%, DT40 TDP1 CPT 23.1µM* and IL1B secr inh inconclusive.
`CC(OC(=O)c1ccc2c(=O)n3c(nc2c1)CCCCC3)C(=O)Nc1ncc(Cl)cc1Cl` (stereo unspecified) gave DT40 TDP1 no CPT -26.8%, HT1080-NT tox -5.0%, HT1080 IDH1KD tx -8.7%, DT40 TDP1 CPT -17.5% and IL1B secr inh 10.2.
For CCc1ccccc1NC(=O)COCc1cc(-c2ccco2)on1 the results were DT40 TDP1 no CPT -29.8% and DT40 TDP1 CPT -10.1%.
Screening Cc1ccc(-n2c(C)cc(C(=O)Cn3nc(C(=O)O)c4ccccc4c3=O)c2C)cc1 returned DT40 TDP1 no CPT inconclusive, HT1080-NT tox -26.1%, HT1080 IDH1KD tx inconclusive, DT40 TDP1 CPT inconclusive and IL1B secr inh 2.2.
Screening CSc1nc2sc3c(c2c(=O)n1-c1ccc(C)cc1)CCCC3 returned DT40 TDP1 no CPT 8.2µM* and DT40 TDP1 CPT inconclusive.
CC(C)(C)NC(=O)C(c1ccc(F)cc1)N(CC1CCCO1)C(=O)c1csnn1 (stereo unspecified) was read as DT40 TDP1 no CPT 0.9%, HT1080-NT tox 8.0%, HT1080 IDH1KD tx 2.1%, DT40 TDP1 CPT 6.6% and IL1B secr inh 7.6.
For CN(C)C(=O)CCC(=O)N1CCCC(C(=O)c2ccc3c4c(cccc24)CC3)C1 (stereo unspecified) the results were DT40 TDP1 no CPT 14.6µM*, HT1080-NT tox -17.9%, HT1080 IDH1KD tx -1.3%, DT40 TDP1 CPT inconclusive and IL1B secr inh -7.9.
Cc1cccc(-c2nc3c(cnn3-c3ccccc3)c(=O)n2-c2ccc(Br)cc2)c1 was read as DT40 TDP1 no CPT 18.4µM* and DT40 TDP1 CPT inconclusive.
`CCc1ccc(N2C(=O)CC(N(CC3CCCO3)C(=O)/C=C/C(=O)O)C2=O)cc1` (stereo unspecified) gave DT40 TDP1 no CPT 19.2%, HT1080-NT tox 10.8%, HT1080 IDH1KD tx 11.4%, DT40 TDP1 CPT -7.6% and IL1B secr inh 17.7.
